Measured values reported in PubChem BioAssay AID1851 (National Center for Advancing Translational Sciences (NCATS), 2009).
Among all 16,000 compounds or so, about 5,100 (32%) were called active. Roughly 25% stayed inconclusive and do not appear here. The call rests on the fitted dose curve; in most records, active means well fitted curve in the direction sought with a large enough effect; inconclusive means small, poorly fitted or top-dose-only effect, or effect the other way; inactive means no such curve, though single readings can be large or run the other way. The list shows a part of the results.

The molecules below were run against Cytochrome P450 3A4 (Homo sapiens) (UniProt P08684) (assay: Cytochrome panel assay with activity outcomes). Details: recombinant CYP, pro-luciferin dealkylation, luminescence, p450-cyp3a4; series mostly up to 57.1 µM; activity, negative = inhibition: at the top concentration.
On the % scale 0 is the no-effect control and ±100 the full control effect.

Chain of Cytochrome P450 3A4 (Homo sapiens) (P08684 whole entry, looked up): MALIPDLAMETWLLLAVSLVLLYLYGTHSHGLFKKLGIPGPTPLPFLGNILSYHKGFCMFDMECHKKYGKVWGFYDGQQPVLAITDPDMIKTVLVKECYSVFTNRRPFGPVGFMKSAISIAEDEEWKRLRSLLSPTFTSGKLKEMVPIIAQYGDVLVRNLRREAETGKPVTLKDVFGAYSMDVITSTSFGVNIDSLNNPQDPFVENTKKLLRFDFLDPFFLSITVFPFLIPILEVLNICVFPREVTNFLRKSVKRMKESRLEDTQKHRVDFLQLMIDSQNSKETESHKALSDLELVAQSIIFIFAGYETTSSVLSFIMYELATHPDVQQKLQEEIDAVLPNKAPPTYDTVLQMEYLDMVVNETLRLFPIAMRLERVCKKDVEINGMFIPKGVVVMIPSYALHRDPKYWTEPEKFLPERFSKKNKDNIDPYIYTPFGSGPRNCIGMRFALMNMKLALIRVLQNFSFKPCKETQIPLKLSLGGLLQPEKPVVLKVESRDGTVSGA

activity, negative = inhibition, inactive:
Cc1nc2sccc2c(=O)n1-c1cccc(Cl)c1 17.4% [at 11.4 µM]
CCC(=O)Nc1ncnc2ncn(C(=O)CC)c12 -6.29% [at 11.4 µM]
COC(=O)/C(=C\C(=O)c1ccccc1)Nc1cccc(C(F)(F)F)c1 -25.3%
CC(=O)OC[C@@H]1O[C@@H](O/N=C2/C[C@@H](O)[C@@H](O)[C@@H]3[C@@H]4C(=O)N(Cc5ccccc5)C(=O)[C@H]4CC[C@H]23)[C@H](OC(C)=O)[C@H](OC(C)=O)[C@@H]1OC(C)=O -25% [at 11.4 µM]
COC(=O)c1sccc1NC(=O)CN(C)NS(=O)(=O)c1ccc(F)cc1 3.97%
O=C(O)c1ccc2c3c1cccc3c(=O)n1c3ccccc3nc21 -14.5%
CC(C)NC(=O)N1CCC2(CC1)CCN(C(=O)c1cccn1C)CC2 -9.8%
CCOC(=O)c1sc(NC(C)=O)nc1-c1ccccc1 -5.57% [at 2.29 µM]
N=C(C[C@@H](O)COc1ccccc1-c1ccccc1)N1CCCCC1 -25.3%
O=C(c1cccs1)n1nc(-c2ccc(Cl)cc2)nc1NCc1ccco1 -4.78% [at 2.29 µM]
CCCCCCCCCCCCC/C=C\[C@@H](O)[C@H](CO)NC(C)=O -16.3%
N[C@@H](Cc1c[nH]c2ccc([N+](=O)[O-])cc12)C(=O)O -8.71% [at 11.4 µM]
CCOC(=O)c1cnc2c(cnn2C)c1NCCCN(C)C -8.88%
CCN(CC)CC[n+]1ccc2c(C)c3[nH]c4ccc(O)cc4c3c(C)c2c1 -18.3% [at 11.4 µM]
CCCNc1nc(NCC)nc(OC)n1 5.69%
Cc1ccc(C(C2C(=O)CC(C)(C)CC2=O)C2C(=O)CC(C)(C)CC2=O)s1 -24%
C=C(NC(=O)C(=C)NC(=O)c1csc(C2=N[C@@H]3c4csc(n4)[C@@H]4NC(=O)c5csc(n5)[C@@H]([C@](C)(O)[C@H](C)O)NC(=O)[C@@H]5CSC(=N5)/C(=C/C)NC(=O)[C@@H]([C@H](C)O)NC(=O)c5csc(n5)[C@]3(CC2)NC(=O)[C@@H](C)NC(=O)C(=C)NC(=O)[C@@H](C)NC(=O)[C@@H]([C@@H](C)CC)N[C@H]2C=Cc3c([C@H](C)O)cc(nc3[C@@H]2O)C(=O)O[C@H]4C)n1)C(N)=O -0.0029% [at 25.6 µM]
O=C1c2cccnc2C(=O)N1Cc1ccc(F)cc1 7.01%
CC[N+](CC)(CC)CCOc1ccc(/C=C\c2ccccc2)cc1 -9.87%
CC1CCC2(CC1)N=C(N)Nc1nc3ccccc3n12 (centres undefined) -19.5%
CC1(C)C2([N+](=O)[O-])CN3CC1([N+](=O)[O-])CN(C2)C3c1ccccc1 (centres undefined) 0.512% [at 2.29 µM]
Cc1ccc(-c2c(C#N)c(N)n(-c3ccccc3)c(=O)c2C#N)cc1 -3.64% [at 2.29 µM]
O=C(c1ccc(S(=O)(=O)N2CCCCCC2)cc1)N1CCC(CN2C(=O)c3cccc4cccc(c34)C2=O)CC1 -12.4%
CCCCSCc1nc2nc(Cl)c(Cl)nc2[nH]1 -27.9% [at 11.4 µM]
CCOC(=O)C1CCN(C(=O)C2CCN(S(=O)(=O)N3CCCC3)CC2)CC1 6.47%
CC(C)NCCCOc1ccc(Cl)cc1Br 6.16% [at 2.29 µM]
CC(C)(C)NC(=O)C(=O)NNC(=O)c1ccccc1 5.58%
CCC(C)NS(=O)(=O)c1ccc(OCC(=O)NCC2CCCO2)cc1 (centres undefined) -6.74%
c1csc(CNc2ncncc2-c2ccc3c(c2)OCO3)c1 -58.2%
Cc1ccc(C)c(/C(O)=C2\C(=O)C(=O)N(Cc3cccnc3)C2c2cccnc2)c1 (centres undefined) 25.2%
C=CCOc1ccccc1OC[C@H](O)CNC(C)C -0.918% [at 25.6 µM]
OC[C@@H]1O[C@@H](n2cnc3c(SCc4ccccc4)ncnc32)[C@@H](O)[C@H]1O 7.88% [at 11.4 µM]
O=C(CCNC(=O)Cn1cnc2ccccc2c1=O)NCC1COc2ccccc2O1 (centres undefined) 5.27% [at 2.29 µM]
Clc1ccc(SCc2cc(-c3ccccc3)no2)cc1 -27.4%
N/C(=N\c1nc2ccccc2o1)NC(=O)c1ccccc1F -22.5%
CN(C)CC(O)COc1ccc(C(C)(C)c2ccc(OCC(O)CN(C)C)cc2)cc1 (centres undefined) 0.345%
CC1=CC(C)(C)N(C)C(=O)N1c1ccc(Cl)cc1 -0.338% [at 2.29 µM]
CCCCCCCCC[n+]1cccc2c3ccccc3ccc21 6.4%
O=C(COc1ccccc1Cl)NC(=S)Nc1cccc(NC(=O)c2ccccc2Cl)c1 7.56% [at 2.29 µM]
Cc1ccnc2nc(C(=O)OCC(=O)Nc3ccc4c(c3)OC(F)(F)O4)nn12 24.8%
CC1(C)CCCN(C(=O)N2c3ccccc3Sc3ccccc32)C1 -13% [at 2.29 µM]
Cc1ccc(OCC(=O)NNC(=O)c2cc3ccccc3o2)cc1 -23.5%
O=C(OCc1cccc(F)c1)c1ccc2c(c1)-c1ccccc1C2=O -42.1%
O=[N+]([O-])c1ccc(N2CCCC2)cc1N1CCCC1 -24.1%
CCOC(=O)c1[nH]c(C)c(C(=O)OCC(=O)N2c3ccccc3CC2C)c1C (centres undefined) -26.3% [at 2.29 µM]
COC(=O)N1CCC2(CC1)CCN(c1ccncc1)CC2 -26.8%
Cc1ccc(-n2cnc(=O)c3cccnc32)cc1 -3.53% [at 2.29 µM]
CC(=O)Nc1ccc(Cc2ccc3[nH]c(=O)cc(C)c3c2)cc1 -20.4% [at 11.4 µM]
Cc1cnn(-c2cc(N/N=C/c3ccccc3)ncn2)c1 -6.74%
CC(C)N(CCNC(=O)C1CCC(=O)N1Cc1ccc(F)cc1)Cc1ccccc1 (centres undefined) -25.2%
CCOc1c2ccc(C(=O)NCc3ccc(OC(F)(F)F)cc3)cc2nn1C 16.7% [at 2.29 µM]
COc1ccc(C(=O)n2nc(-c3ccccc3)nc2SC)cc1 6.71%
N/C(=N\OC(=O)c1cc(-c2ccccc2)nc2ccccc12)c1ccc(Cl)cc1 28.2%
CCOc1ccc(N(C(C)C(=O)N/N=C(\C)c2cccc(NC(=O)c3ccccc3)c2)S(C)(=O)=O)cc1 (centres undefined) -20.9% [at 2.29 µM]
COC(=O)C/C=C1\c2ccccc2[C@H](OC)[C@H]1C -2.89% [at 11.4 µM]
C1CCC(N=C(NC23CC4CC(CC(C4)C2)C3)N2CCOCC2)CC1 -18.1%

AC50, active:
c1ccc(SCc2nc3ccccc3[nH]2)cc1 12.6 µM
Cc1nc2ccccn2c1/C(O)=C1\C(=O)C(=O)N(CCCn2ccnc2)C1c1ccncc1 (centres undefined) 11.2 µM
COc1ccc(Nc2cc(=O)n(C3CCCCC3)c(=O)[nH]2)c(OC)c1 12.6 µM
Cc1cccc(C)c1NC(=O)CSc1nc(C)c(CC(=O)c2ccc(Br)cc2)c(C)c1C#N 5.01 µM
CCC(=O)Nc1nonc1-c1nc2ccccc2n1N(C(=O)CC)C(=O)CC 22.4 µM
CCN(CCCNC(=O)C1CCN(S(=O)(=O)CC)CC1)c1cccc(C)c1 11.2 µM
Cc1[nH]c2ccccc2c1C(c1ccccn1)N1CCC(C)CC1 (centres undefined) 2.24 µM
CN1CCN(c2ncc3nc(-c4cccs4)c(=O)n(Cc4cccs4)c3n2)CC1 10 µM
CN(C)c1ccc(-c2nccc(NCc3ccccc3)n2)cc1 7.94 µM
CO[C@@H]1/C=C\O[C@@]2(C)Oc3c(C)c(O)c4c(c3C2=O)C(=N[C@H]2CC[C@H](O)O[C@@H]2C)C=C(NC(=O)/C(C)=C\C(=O)[C@@H]2C[C@@H]2[C@@H](O)[C@H](C)[C@@H](O)[C@H](C)[C@H](OC(C)=O)[C@@H]1C)C4=O 1.26 µM
COc1ccccc1-c1cncnc1NCCc1cnc[nH]1 0.398 µM
Cc1ccc(S(=O)(=O)N[C@@H]2COC(=O)C/C=C\[C@H](C)COC(=O)N[C@@H](C)C(=O)C/C=C\[C@H]2C)cc1 3.16 µM
CCCCc1n[nH]c2c1/C(=N/O)CC(c1ccccc1)C2 (centres undefined) 12.6 µM
CC1(C)CC(=O)C2=C(C1)N(c1ccc(F)cc1)C(N)=C(C#N)C2c1cccs1 (centres undefined) 1 µM
COc1ccc(C(=O)N2CCC[C@@]3(CCN(c4cccc(-c5ccccc5)c4)C3)C2)cc1 3.16 µM
CCCC[C@@H]1C[C@H]1C(NC(=O)c1ccc(C(F)(F)F)cc1)c1ccc(C(=O)OC)cc1 (some centres undefined) 5.01 µM
CCOc1ccc(OCC)c(-c2c(=O)n(OCc3ccccc3C(=O)OC)c3ccccc3[n+]2[O-])c1 14.1 µM
Cc1cc(NC(=O)c2ccccc2Cl)c(C(C)C)cc1O 25.1 µM
COc1ccc(/C=C2\SC(=O)N(CCNC(=O)C3CC(=O)N(c4ccccc4)C3)C2=O)cc1 (centres undefined) 2.82 µM
CNc1nc(-c2cccnc2)nc2ccccc12 6.31 µM
Cc1cc2ccccc2n1CCNC(=O)c1ccccc1 3.98 µM
Cn1c(OCc2ccc3c(c2)OCO3)nc2c1c(=O)n(Cc1ccc(Cl)c(Cl)c1)c(=O)n2C 3.55 µM
CCCC[C@@H]1C[C@H]1C(NC(=O)c1ccco1)c1ccc(-c2ccccc2)cc1 (some centres undefined) 15.8 µM
Cc1ccccc1-c1ccc2ncnc(NC3CC3)c2c1 3.16 µM
Cc1ccccc1-c1cc(C(=O)Nc2nc3c(s2)CCCC3)c2ccccc2n1 3.16 µM
Cc1cnc(CNc2ncnc3ccc(-c4ccoc4)cc23)cn1 15.8 µM
CC1(C)CC2(CC(C)(C(=O)CSc3nc4ccccc4s3)OC2=O)C(=O)O1 (centres undefined) 10 µM
CN1CCN(NC(=O)CN2C(=O)/C(=C/c3c(Cl)cccc3Cl)SC2=S)CC1 14.1 µM
COc1ccc(CNc2ncncc2-c2ccc(N(C)C)cc2)c(OC)c1 0.2 µM
Cc1ccc(Cn2nc(C)c(NC(=O)c3cc(-c4ccco4)on3)c2C)cc1 2.24 µM
COc1cccc(Cn2c(=O)cnc3cnc(N4CCN(C)CC4)nc32)c1 15.8 µM
COc1ccc(Oc2ncc3nc(-c4cn(C)c5ccccc45)c(=O)n(C4CC4)c3n2)cc1 12.6 µM
Cc1nc(SC(C(=O)c2ccccc2)c2ccccc2)n[nH]1 (centres undefined) 7.08 µM
CCC/C=C(\CCC)C(NP(=O)(c1ccccc1)c1ccccc1)c1ccc(C(F)(F)F)cc1 (centres undefined) 3.16 µM
Fc1ccc(Nc2ccnc(-c3ccoc3)n2)cc1 7.94 µM
COc1ccc(NC(=O)N2CCCC3(CCN(C(=O)c4cccn4C)CC3)C2)cc1 25.1 µM
CC(=O)Nc1ccc(S(=O)(=O)NCC2CCC(C(=O)NCCC(C)C)CC2)cc1 (centres undefined) 17.8 µM
O=C(Nc1ccc(Cl)cc1)N1CCc2[nH]c3ccccc3c2C1 14.1 µM
